An excerpt weighted towards active compounds, which were near 1.8% of everything screened.
Granule exo inh = LAMP-1 surface exposure blockers, TALL-104 cells – cell-based, flow cytometry, MLPCN library, primary screen | 360,000 compounds, 0.66% hits | TALL-104 LAMP-1 surface exposure; cells stimulated with thapsigargin and PMA | inhibition, % at 10 µM;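 active means inhibition above about 55%, limit read from the data; inconclusive means no clear call, values can overlap the other calls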
Myeloid diff 2 = induction of myeloid progenitor differentiation, primary screen, cell-based, flow cytometry, MLPCN library; ER-HoxA9 myeloid progenitors, lysozyme-GFP differentiation; calls only at 10 µM; 360,000 compounds, 1% hits; AID 624256, 2012;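 active means normalized GFP-positive differentiation at or above the plate's own cutoff, the solvent-only control mean plus 3 SD; inconclusive means no clear call, values can overlap the other calls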;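 further: cells exposed to compound for four days before flow analysis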
ABCB6 inh 2 = ABCB6 transporter inhibitors, primary screen, K562-ABCB6 cells, flow cytometry, MLPCN library | K562-ABCB6 porphyrin accumulation, 1 h; hits give low values | fluorescence ratio to DMSO, % at 10 µM | 360,000 compounds, 0.19% hits | AID 602162, 2011;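 active means fluorescence ratio to DMSO below 75%, the collection mean minus 3 SD; inconclusive means too few cells collected in the well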;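 further: signal is porphyrin accumulated inside mitochondria; lower ratio means ABCB6 inhibition with less porphyrin fluorescence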
Numbers stand for hits; . = inactive; ? = inconclusive; / = not tested or not shown; + = active, no number; ! = a repeat was not active.

SMILES	Granule exo inh	Myeloid diff 2	ABCB6 inh 2
O=C(Nc1ccccc1F)c1ccc(Br)o1	.	.	.
CC(Oc1ccc2c(c1)oc(=O)c1ccccc12)C(=O)NC(Cc1c[nH]c2ccc(O)cc12)C(=O)O (centres undefined)	.	.	.
CCCCCc1cc(=O)oc2c(C(CCN3CCCC(C)C3)c3ccc(N(C)C)cc3)c(OC)cc(OC)c12 (centres undefined)	81	.	.
COC(=O)[C@H]1[C@H](CCc2ccccc2)NC(=O)N(Cc2ccccc2)[C@@H]1C	.	.	.
COCCNc1nc2c(c(=O)[nH]c(=O)n2C)n1CCCc1ccccc1	.	/	.
Cc1nc(-c2ccccc2)sc1-c1nc(-c2cccnc2)ncc1S(=O)(=O)c1ccccc1	.	+	.
CCCN(CCC)C(=O)CSc1nc2n[nH]c(C)c2c(=N)n1-c1ccc(OCC)cc1	.	.	.
CN(C)C(CNc1ccc(S(C)(=O)=O)cc1[N+](=O)[O-])c1ccccc1 (centres undefined)	.	?	.
COc1cc2c3c(c1OC)C(=O)CC3CCCC2 (centres undefined)	.	.	.
Cc1cc(F)ccc1-c1cc(C(=O)NCc2cc(C(F)(F)F)cc(C(F)(F)F)c2)[nH]n1	.	.	.
N#Cc1ccc(N[C@@H]2CCN3C(=O)c4ccccc4[C@@H]3C[C@H]2O)cc1	.	+	.
CCOC(=O)c1[nH]c(C)c(C(=O)N2CCN(c3ccccc3)CC2)c1C	.	.	.
CSc1ccc(/C=C(\C#N)C(=O)Nc2cccc(C)c2)cc1	.	.	.
CCOc1ccccc1OCCCC(=O)NNC(=O)c1cc(C)oc1C	.	.	.
Cn1c(N)c(C(=O)CSc2nc(C3CC3)n(-c3ccccc3)n2)c(=O)n(C)c1=O	.	.	.
CN(CC(=O)Nc1ccccc1Cl)C(=O)COC(=O)c1cnccn1	.	.	.
CC1CN(C(=O)c2ccc(-c3cccc(C(F)(F)F)c3)o2)CC(C)O1 (centres undefined)	.	.	.
S=c1[nH]nc(-c2cc(-c3ccccc3)n[nH]2)n1/N=C/c1ccccc1	.	.	.
COC(=O)c1oc2ccc(OC)cc2c1N	.	+	.
Cc1ccc(N2CCN(c3ccc(C)cc3)C(CC(=O)O)C2=O)cc1 (centres undefined)	.	+	.
CN1CCN(c2ccc(NC(=O)c3ccc(C(F)(F)F)cc3)cn2)CC1	.	.	.
CCn1c(SCC(=O)c2c[nH]c3ccccc23)nnc1-c1cccs1	.	+	.
CCC1=C(c2ccc(C)cc2)S(=O)(=O)N=C1N1CCC(C(=O)NCCCN2CCCCC2C)CC1 (centres undefined)	.	.	.
CN1CCN(NS(=O)(=O)c2ccc(Cl)cc2)CC1	.	.	.
COc1cccc(/C=N/NC(=O)c2ccoc2C)c1	.	.	.
SMILES	Granule exo inh	Myeloid diff 2	ABCB6 inh 2
Cc1ccc(NC(=S)Nc2cccc3cnccc23)cc1	.	.	.
CC(OC(=O)Cc1c[nH]c2ccccc12)C(=O)Nc1ccccc1F (centres undefined)	.	.	.
CN(C)CCNc1nc2sc3c(c2c(=O)n1-c1ccccc1)CCCCC3	.	.	.
COc1cc(C(=O)NCC(=O)NNC(=O)C2COc3ccccc3O2)cc(OC)c1OC (centres undefined)	.	.	.
COc1ccc(NC(=O)CSc2nnnn2C)cc1S(=O)(=O)N1CCCCC1	.	.	.
CC(C)(C)NC(=O)NC(=O)CN1CCCc2ccccc21	.	+	.
CC1Oc2ccc(C#N)cc2N(Cc2ccccc2OC(F)(F)F)C1=O (centres undefined)	.	.	.
COc1ccccc1N1CCN(CC(O)c2c(C)[nH]c3ccccc23)CC1 (centres undefined)	.	.	.
CC#CCN1c2ccccc2[C@]23C[C@@H](C(=O)OC)N(C(=O)C4CCC4)C2=NC(C(=O)OC)=C(C(=O)OC)[C@H]13	.	.	.
COc1ccccc1N=CC1=C(O)CC(c2ccccc2)CC1=O (centres undefined)	.	.	.
COc1ccc(F)cc1C(=O)C1CCCN(C(=O)C2=C(C)OCCO2)C1 (centres undefined)	.	+	.
CN(C)c1ccc(Cc2cc3c(O)ccc(O)c3cc(Cc3ccc(N(C)C)cc3)c2=O)cc1	104	.	.
O=C(OCC(=O)N1CCC(Cc2ccccc2)CC1)c1cc(Br)ccc1O	.	.	.
O=C1C=C(c2ccccc2)C(=O)N1Nc1ccccc1	59.2	.	.
Fc1ccc(-n2c(-c3ccco3)nc3nc4ccccc4nc32)cc1	.	+	.
O=C(Nc1cccc(NC(=O)c2ccc(Br)o2)n1)c1ccc(Br)o1	.	.	.
O=C(Nc1ccc(O)c(-c2nc3ccccc3o2)c1)C1(c2ccccc2)CCCC1	.	+	.
Nc1c(C(=O)O)sc2nc(-c3ccccc3)cc(-c3ccc(F)cc3)c12	.	+	.
CCOc1ccc(CN2C(=O)c3ccccc3C2=O)cc1C(=O)Nc1nnc(SCC)s1	.	.	.
O=C(Cc1ccc(F)cc1)N1CCN(c2ccc([N+](=O)[O-])cc2)CC1	.	+	.
N=c1n(CCN2CCCCC2)c2ccccc2n1CC(=O)c1cccc([N+](=O)[O-])c1	.	+	.
CC1(C(=O)Nc2cccc(OC(F)(F)F)c2)Cc2c(-c3cccc(C(F)(F)F)c3)ccnc2O1 (centres undefined)	.	.	.
O=C(O)Cn1c2ccccc2c2n[nH]c(=S)nc21	.	.	.
Cc1c(C(=O)NCc2ccc(C(C)C)cc2)sc(=O)n1Cc1ccc(S(=O)(=O)N(C)C)cc1	.	+	.
O=c1c2ccccc2sn1-c1cc(S(=O)(=O)N2CCOCC2)ccc1N1CCCC1	.	.	.
SMILES	Granule exo inh	Myeloid diff 2	ABCB6 inh 2
O=C(O)c1ccc(O)c(O)c1	.	.	.
O=C(CN1c2cccc3cccc(c23)S1(=O)=O)Nc1c(F)c(F)c(F)c(F)c1F	.	.	.
O=C(c1cccc([N+](=O)[O-])c1)N1CCN(c2cccc(Cl)c2)CC1	.	+	.
CC(C)OC(=O)CN1C(=O)S/C(=C/c2ccc(N3CCCCC3)o2)C1=O	63	.	.
CCOC(=O)[C@]12CCCC=C1N(Cc1ccc3c(c1)OCO3)C(=O)[C@H](CC(=O)N1CCCC1)C2	.	.	.
COc1ccc(C2=NC(=O)/C(=C\c3cc(OC)c(OC)c(OC)c3)O2)cc1	.	.	.
COc1ccc(NC(=O)N(C)C[C@H]2OCCCC[C@H](C)Oc3ccc(NS(=O)(=O)c4cn(C)cn4)cc3C(=O)N([C@H](C)CO)C[C@@H]2C)cc1	.	.	.
Cc1cccc(N2CCN(C(=O)c3ccc4c(c3)NC(=O)C(CSCc3cccc(F)c3)N4)CC2C)c1 (centres undefined)	.	+	.

Source: PubChem (NMMLSC)
